From PubChem BioAssay AID1345085 (National Center for Advancing Translational Sciences (NCATS), 2018)
Inconclusive results are not listed. Active and inactive are the calls of the source. The call rests on the fitted dose curve; in most records, active means well fitted cell-killing curve with a large enough effect; inconclusive means small, poorly fitted or top-dose-only effect, or effect the other way; inactive means no such curve, though single readings can be large or run the other way.

These compounds were tested on JEG-3 (assay: Confirmatory qHTS for gynecologic anti-cancer compounds from libraries of approved drugs and bioactive compounds). Settings: gynecologic cancer cell panel viability, ATPlite luminescence, 48 h; series mostly up to 57.6 µM; activity change, negative = viability loss: at the top concentration.
Procedure, shortened: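 Seeding 1,000 cells per well preceded overnight (16 h) attachment, after which 48 h drug treatment across 57.5 uM–0.977 nM (11 points) was applied. Remaining cellular ATP, detected by ATPlite luminescence, defined IC50.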
Further: nearly all actives have a fitted effect of over 55% in size.
On the % scale 0 is the no-effect control and ±100 the full control effect; potency means the concentration at half of the fitted maximal effect.

With `CNC1CCC(N(Cc2cccc(-c3ccncc3)c2)C(=O)c2sc3ccccc3c2Cl)CC1` (stereo unspecified) as the compound, how does the Potency read?
Its Potency is 27.3 µM (active).

For `COc1cc2c(c(OC)c1OC)-c1ccc(OC)c(=O)cc1[C@@H](NC(C)=O)CC2`, which Potency is on record?
The Potency was 0.178 µM (active).

With `NC(=O)c1cccc2cn(-c3ccc([C@@H]4CCCNC4)cc3)nc12` as the compound, how does the “activity change, negative = viability loss” value read?
The value was -6.66% (inactive).

How did the Potency turn out when `COc1cc(N2CCC(N3CCN(C)CC3)CC2)ccc1Nc1ncc(Cl)c(Nc2ccccc2S(=O)(=O)C(C)C)n1` was run?
Its Potency is 19.3 µM (active).

Which Potency does the source give for `CNC(=O)c1ccccc1Sc1ccc2c(/C=C/c3ccccn3)n[nH]c2c1` here?
Its Potency is 13.7 µM (active).

Which “activity change, negative = viability loss” value does the source give for `CN1C(=O)C(Cc2c[nH]c3ccccc23)NC1=S` (stereo unspecified) here?
The value was -3.66% [at 19.5 µM] (inactive).

For `COc1ccc2c(c1)c(CC(=O)O)c(C)n2C(=O)c1ccc(Cl)cc1`, which “activity change, negative = viability loss” value is on record?
Its value is -15.1% (inactive).

With `Cc1nc2ccc(CN(C)c3ccc(C(=O)NC(CCC(=O)O)C(=O)O)s3)cc2c(=O)[nH]1` (stereo unspecified) as the compound, how does the “activity change, negative = viability loss” value read?
Its value is -13.6% (inactive).

With `COc1ccc(CCC(=O)c2c(O)cc(O[C@@H]3O[C@H](CO)[C@@H](O)[C@H](O)[C@H]3O[C@@H]3O[C@@H](C)[C@H](O)[C@@H](O)[C@H]3O)cc2O)cc1O` as the compound, how does the “activity change, negative = viability loss” value read?
The value was 8.82% (inactive).

Which “activity change, negative = viability loss” value does the source give for `Cc1cncc2cccc(S(=O)(=O)N3CCCN(C(=O)CN)C[C@@H]3C)c12` here?
Its value is -6.44% (inactive).

For `O=C(NCC(O)CO)c1ccncc1Nc1ccc(I)cc1F` (stereo unspecified), which “activity change, negative = viability loss” value is on record?
Its value is -2.76% (inactive).

How did the Potency turn out when `CCc1c2c(nc3ccc(O)cc13)-c1cc3c(c(=O)n1C2)COC(=O)[C@]3(O)CC` was run?
Its Potency is 0.122 µM (active).

Which Potency does the source give for `CCC1C(=O)N(C)c2cnc(Nc3ccc(C(=O)NC4CCC(N5CCN(CC6CC6)CC5)CC4)cc3OC)nc2N1C(C)C` (stereo unspecified) here?
The Potency was 0.0611 µM (active).

Which Potency does the source give for `CCCC(=O)O[C@]1(C(=O)CCl)[C@@H](C)C[C@H]2[C@@H]3CCC4=CC(=O)C=C[C@]4(C)[C@@]3(F)C(=O)C[C@@]21C` here?
Its Potency is 10.9 µM (active).

For `COc1cccc2cc(-c3nc(C4CCC(C(=O)O)CC4)n4ncnc(N)c34)[nH]c12` (stereo unspecified), which “activity change, negative = viability loss” value is on record?
The value was -15% (inactive).

For `Cc1ccc(C(=O)N(CCCN)C(c2nc3cc(Cl)ccc3c(=O)n2Cc2ccccc2)C(C)C)cc1` (stereo unspecified), which Potency is on record?
Its Potency is 0.0153 µM (active).
